Bioassay records (PubChem)
Sampled rows, rich in hits. Any-hit rate of the full collection: about 2.9%.
PLCg1 inh – PLC-gamma1 enzyme inhibitors, primary screen, biochemical, fluorescence, purified enzyme. 1-phosphatidylinositol 4,5-bisphosphate phosphodiesterase gamma-1 (Homo sapiens), P19174. fluorogenic substrate. inhibition, % at 12.2 µM. actives 0.84% (n = 370,000). AID 720700, 2013; in the data active means inhibition above about 9.5%
KLK7 zymogen act – proKLK7 zymogen activators, primary screen, biochemical, fluorescence intensity; Kallikrein-7 (Homo sapiens), P49862; purified proKLK7, EDANS-DABCYL substrate fluorescence; 100% is mature enzyme control, 0% vehicle; activation, % at 7 µM; actives 0.9% (n = 370,000);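 active means activation above the mean of all tested compounds plus 3 SD, computed per campaign excluding outliers beyond control limits, cut at about 13% in these data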
Target sequence (P49862 whole entry, looked up): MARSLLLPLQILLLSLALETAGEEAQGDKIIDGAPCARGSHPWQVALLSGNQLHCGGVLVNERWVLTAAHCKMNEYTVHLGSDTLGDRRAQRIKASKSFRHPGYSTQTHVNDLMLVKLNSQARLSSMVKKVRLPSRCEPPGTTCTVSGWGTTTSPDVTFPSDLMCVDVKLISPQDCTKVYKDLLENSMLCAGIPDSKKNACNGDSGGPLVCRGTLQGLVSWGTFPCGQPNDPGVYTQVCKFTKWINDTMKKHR
PLC-beta3 inh – human PLC-beta3 inhibitors, primary screen, biochemical, fluorescence; 1-phosphatidylinositol 4,5-bisphosphate phosphodiesterase beta-3 (Homo sapiens), Q01970; Purified PLC-beta3, fluorogenic substrate; inhibition, % at 12.2 µM; actives 0.18% (n = 370,000);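 further: 0% = median of compound wells on plate and 100% = full blocker control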
ADAM10 inh – human ADAM10 inhibitors, primary screen, biochemical, QFRET, HTS | Disintegrin and metalloproteinase domain-containing protein 10 (Homo sapiens), O14672 | recombinant ADAM10, EDANS/DABCYL FRET peptide cleavage, 3 h | inhibition, % at 7 µM | actives 0.62% (n = 370,000) | AID 720582, 2013;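 active means inhibition above a per-campaign cutoff equal to the mean of compounds falling between control-based bounds plus 3 SD, cut at about 20% in these data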;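 further: 0% = DMSO wells while the 100% control is not disclosed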
ADAM17 inh – ADAM17 inhibitors, primary screen, biochemical, QFRET; AID 720648, 2013; recombinant ADAM17, EDANS/DABCYL FRET peptide cleavage; actives 0.83% (n = 370,000); inhibition, % at 6.95 µM; Disintegrin and metalloproteinase domain-containing protein 17 (Homo sapiens), P78536;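 active means inhibition above the mean of compounds lying between control limits plus 3 SD, set per campaign, cut at about 8.5% in these data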;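 further: 0% = DMSO-only wells as the low control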
PLCg1 ctr – PLC-gamma1 enzyme inhibitors, counter-screen for PLC-beta3 inhibitor project, biochemical, fluorescence; shares compounds with PLCg1 inh; purified PLC-gamma1, fluorogenic substrate; inhibition, % at 12.3 µM; actives 3.1% (n = 3,300); in the data active means inhibition above about 9.5%
PLCb3 confirm – PLC-beta3 inhibitor confirmation, biochemical, fluorescence, purified enzyme; shares compounds with PLCg1 inh; fluorogenic substrate fluorescence; inhibition, % at 12.3 µM; actives 1% (n = 3,300); AID 743261, 2014
An asterisk follows results filed as active. Unless noted, no stated cut-off is given here; in the data, active means inhibition above about 11%; inactive means the rest.

`O=C(NC(=S)NCc1ccccc1)c1ccccc1F` gave PLCg1 inh -0.5, KLK7 zymogen act 0.2, PLC-beta3 inh -3.4, ADAM10 inh -8.9 and ADAM17 inh -3.2.
For Cc1cc(C)nc(NC(=O)CSc2nnnn2-c2ccccc2)n1 the results were PLCg1 inh 12.0*, KLK7 zymogen act 0.5, PLC-beta3 inh 0.7, ADAM10 inh -1.6, ADAM17 inh -0.8, PLCg1 ctr -0.1 and PLCb3 confirm 1.8.
Screening O=C(CSc1nc2ccccc2c(=O)[nH]1)Nc1ccc(N2CCOCC2)c(Cl)c1 returned PLCg1 inh 0.8, KLK7 zymogen act 0.6, PLC-beta3 inh -6.3, ADAM10 inh 1.3 and ADAM17 inh 0.7.
`Nc1nccc2c1ncn2C1OC(CO)C(O)C1O` (stereo not drawn) gave PLCg1 inh 12.4*, KLK7 zymogen act 0.1, PLC-beta3 inh 12.4*, ADAM10 inh 10.2, ADAM17 inh 3.7, PLCg1 ctr -2.2 and PLCb3 confirm -0.5.
`CN(Cc1nccn1C)C(=O)CCc1nnc(CCC2CCCCC2)o1` gave PLCg1 inh -3.6, KLK7 zymogen act 0.2, PLC-beta3 inh 2.2, ADAM10 inh 4.8 and ADAM17 inh -3.5.
For O=C(c1cc(COc2cccc(C(F)(F)F)c2)on1)N1CCC(c2ccncc2)CC1 the results were PLCg1 inh 1.8, KLK7 zymogen act 0.3, PLC-beta3 inh -10.3, ADAM10 inh -1.4 and ADAM17 inh 2.8.
Screening CCOC(=O)N1CCN(C(=O)/C(=C\c2cccs2)NC(=O)c2cccs2)CC1 returned PLCg1 inh 10.3*, KLK7 zymogen act 0.8, PLC-beta3 inh 1.1, ADAM10 inh 9.5, ADAM17 inh 3.0, PLCg1 ctr 5.7 and PLCb3 confirm 8.2.
Screening C[C@@H]1CCCCCCCCC(=O)OCCN1C(=O)OC(C)(C)C returned PLCg1 inh 1.2, KLK7 zymogen act 0.6, PLC-beta3 inh 0.7, ADAM10 inh 5.8 and ADAM17 inh -1.4.
`O/N=C/c1cc(Br)ccc1OCc1ccc(F)cc1` gave PLCg1 inh -3.4, KLK7 zymogen act -0.2, PLC-beta3 inh -1.7, ADAM10 inh 12.9 and ADAM17 inh 4.4.
Screening O=C1NC(=O)/C(=C\c2ccc(Br)o2)S1 returned PLCg1 inh 15.1*, KLK7 zymogen act -0.8, PLC-beta3 inh -25.1, ADAM10 inh -13.3, ADAM17 inh 0.7, PLCg1 ctr -12.9 and PLCb3 confirm -15.8.
For CC1=NN(c2ccc(Cl)cc2)C(=O)C1 the results were PLCg1 inh 13.3*, KLK7 zymogen act 0.2, PLC-beta3 inh 8.2, ADAM10 inh 7.0, ADAM17 inh 3.4, PLCg1 ctr -6.3 and PLCb3 confirm -2.6.
Screening CC(NS(C)(=O)=O)C(c1cccs1)N1CCN(C)CC1 (stereo not drawn) returned PLCg1 inh 10.8*, KLK7 zymogen act 0.5, PLC-beta3 inh 3.2, ADAM10 inh 8.2, ADAM17 inh 3.5, PLCg1 ctr -4.4 and PLCb3 confirm 0.3.
`O=C(OCC(=O)C12CC3CC(CC(C3)C1)C2)c1ccc(O)cc1O` gave PLCg1 inh 10.1*, KLK7 zymogen act 0.0, PLC-beta3 inh 3.5, ADAM10 inh 6.2, ADAM17 inh 3.0, PLCg1 ctr 2.0 and PLCb3 confirm 2.7.
`COc1ccc(C2=NN(C(=O)CCCC(=O)O)C(c3cn(-c4ccccc4)nc3-c3ccccc3)C2)cc1` (stereo not drawn) gave PLCg1 inh 13.8*, KLK7 zymogen act -0.3, PLC-beta3 inh 7.3, ADAM10 inh 7.4, ADAM17 inh 6.9, PLCg1 ctr -0.6 and PLCb3 confirm -10.6.
`CN(CCc1ccccn1)C1CCCN(S(=O)(=O)c2ccc(F)c(Cl)c2)C1` (stereo not drawn) gave PLCg1 inh 10.9*, KLK7 zymogen act 0.9, PLC-beta3 inh -7.2, ADAM10 inh -1.6, ADAM17 inh -3.2, PLCg1 ctr -4.9 and PLCb3 confirm -3.2.
`CC1(C(=O)NS(=O)(=O)C2CC2)CCN(C(=O)c2ccccc2F)C1` (stereo not drawn) gave PLCg1 inh 0.1, KLK7 zymogen act -0.2, PLC-beta3 inh 0.8, ADAM10 inh -6.2 and ADAM17 inh -5.4.
`COc1ccc(F)cc1S(=O)(=O)n1cc(C)nc1-c1ccccc1` gave PLCg1 inh 7.3, KLK7 zymogen act -0.1, PLC-beta3 inh 10.9*, ADAM10 inh 11.9, ADAM17 inh 4.2, PLCg1 ctr -5.1 and PLCb3 confirm -13.5.
`O=c1cc2oc3cc(O)c(O)cc3c(-c3ccccc3[N+](=O)[O-])c-2cc1O` gave PLCg1 inh 12.9*, KLK7 zymogen act 0.0, PLC-beta3 inh 8.7, ADAM10 inh 5.8, ADAM17 inh 2.9, PLCg1 ctr 17.2* and PLCb3 confirm 8.8.
COc1ccc(NC(=O)CCCN2C(=O)CCC2=O)cc1Cl was read as PLCg1 inh 11.0*, KLK7 zymogen act 0.1, PLC-beta3 inh 2.6, ADAM10 inh -0.4, ADAM17 inh 2.9, PLCg1 ctr -5.5 and PLCb3 confirm -1.2.
Cc1cc(NC(=O)CSc2nnc3c4c(C)c(C)sc4ncn23)no1 was read as PLCg1 inh -6.0, KLK7 zymogen act -0.7, PLC-beta3 inh 11.8*, ADAM10 inh 1.2, ADAM17 inh 3.6, PLCg1 ctr -3.6 and PLCb3 confirm -2.2.
`Cc1ccccc1NS(=O)(=O)c1cc(C(=O)NCCC2=CCCCC2)ccc1Cl` gave PLCg1 inh 1.7, KLK7 zymogen act 0.1, PLC-beta3 inh 3.0, ADAM10 inh 7.9 and ADAM17 inh 3.4.
For CCC(c1nnnn1-c1ccc2c(c1)OCCO2)N1CCN(CC)CC1 (stereo not drawn) the results were PLCg1 inh 10.5*, KLK7 zymogen act 0.7, PLC-beta3 inh 7.0, ADAM10 inh 3.5, ADAM17 inh 0.3, PLCg1 ctr -7.0 and PLCb3 confirm -53.7.
`O=C(OCC#CCSc1nnc(-c2cccc3ccccc23)o1)c1ccc(Cl)c(C(F)(F)F)c1` gave PLCg1 inh -2.2, PLC-beta3 inh -2.2, ADAM10 inh -8.9 and ADAM17 inh -5.6.
Screening COc1ccc(CN2CCC[C@]3(N[C@H](c4ccc(C)cc4)[C@@H]4C(=O)N(C)C(=O)[C@@H]43)C2=O)cc1 returned PLCg1 inh -1.8, KLK7 zymogen act -0.1, PLC-beta3 inh 1.4, ADAM10 inh 9.2 and ADAM17 inh 0.9.
Nc1nc(SCC(=O)Nc2ccccc2Oc2ccccc2)n[nH]1 was read as PLCg1 inh 8.0, KLK7 zymogen act -0.1, PLC-beta3 inh 11.7*, ADAM10 inh 12.8, ADAM17 inh 7.5, PLCg1 ctr -6.2 and PLCb3 confirm -4.7.
